Consider 95 compounds from PubChem BioAssay AID1851 (National Center for Advancing Translational Sciences (NCATS), 2009).

Broadly, the AC50 is the concentration giving half of the maximal activity seen.

Each structure is given as a SMILES string. The campaign covered roughly 16,000 compounds. About 4,000 (25%) were called active. Not shown: some 26% with an inconclusive outcome. These entries were drawn from the full list. A number with no mark means an inactive call. The call rests on the fitted dose curve; in most records, active means well fitted curve in the direction sought with a large enough effect; inconclusive means small, poorly fitted or top-dose-only effect, or effect the other way; inactive means no such curve, though single readings can be large or run the other way.
On the % scale 0 is the no-effect control and ±100 the full control effect.

In this assay the target is Cytochrome P450 2C9 (Homo sapiens) (UniProt P11712). Kind of assay: Cytochrome panel assay with activity outcomes. The note with it: recombinant CYP, pro-luciferin dealkylation, luminescence, p450-cyp2c9; series mostly up to 57.1 µM.
Sequence of Cytochrome P450 2C9 (Homo sapiens) (P11712 whole entry, looked up): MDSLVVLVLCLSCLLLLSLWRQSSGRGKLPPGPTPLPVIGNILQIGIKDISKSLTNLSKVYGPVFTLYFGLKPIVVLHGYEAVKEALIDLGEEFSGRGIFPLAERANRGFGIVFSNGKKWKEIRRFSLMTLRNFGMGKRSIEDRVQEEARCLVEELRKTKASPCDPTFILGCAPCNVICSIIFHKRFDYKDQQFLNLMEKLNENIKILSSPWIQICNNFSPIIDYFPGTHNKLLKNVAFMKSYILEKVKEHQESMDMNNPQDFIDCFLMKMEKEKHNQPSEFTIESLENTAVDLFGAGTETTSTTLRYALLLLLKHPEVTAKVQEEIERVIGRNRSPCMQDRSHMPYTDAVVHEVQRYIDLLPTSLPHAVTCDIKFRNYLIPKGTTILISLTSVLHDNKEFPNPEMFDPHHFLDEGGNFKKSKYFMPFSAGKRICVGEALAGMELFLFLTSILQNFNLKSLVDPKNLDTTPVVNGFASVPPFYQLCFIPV
Consider `O=C1Nc2ccccc2C1=Nc1ccc(S(=O)(=O)Nc2nccs2)cc1`, for which the activity, negative = inhibition is 8.43% [at 11.4 µM].

With `CCOC(=O)CCCNC(=O)CCCNC(=O)C(c1ccccc1)c1ccccc1`, the AC50 entry is “inactive”.

Take `CCOC(=O)c1c(NC(=O)Nc2ccccc2)sc(C)c1C`: the half-maximal activity concentration (AC50) was 3.55 µM (active).

As for `Cc1cc(C(=O)Nc2c(C)n(C)n(-c3ccccc3)c2=O)c2ccccc2n1`, the AC50 entry was “inactive”.

Turning to `NC(N)=NC(N)=Nc1cccc(Cl)c1`, the AC50 entry was “inactive”.

Take `COc1nc(Cl)nc(Cl)c1Cl` (tested in a mixture with another compound): the activity, negative = inhibition is -7.53% [at 11.4 µM].

Regarding `O=c1[nH][nH]c(C(F)(F)F)c1C=Nc1ccccc1Cl`, the AC50 entry is “inactive”.

`C[C@@H](CN1CCC(Cc2ccccc2)CC1)[C@@H](O)c1ccc(O)cc1`: the AC50 entry is “inactive”.

For the compound `CN(C)c1ncc2nc(-c3ccc(F)cc3)c(=O)n(CCc3ccccc3)c2n1`, the AC50 result is “inactive”.

On to `CCOc1ccc(C(=O)Nc2ccc(Cl)cn2)cc1Cl`, for which the AC50 entry is “inactive”.

In the case of `COc1ccc2c(Cl)c(-c3nnco3)sc2c1`, the AC50 result was “inactive”.

Take `COC(=O)[C@@]1(Cc2ccc(OC)cc2)[C@H]2c3cc(C(=O)N4CCCC4)n(Cc4cc(F)cc5c4OCOC5)c3C[C@H]2CN1C(=O)c1ccccc1`: the AC50 is 6.31 µM (active).

Regarding `COC(=O)c1ccccc1N/C=C1\CCc2c(c(C)nn2-c2ccccn2)C1=O`, the concentration at half-maximal activity (AC50) was 14.1 µM (active).

Consider `CCN(C1CCCCC1)S(=O)(=O)c1ccc(S(=O)(=O)NCc2ccncc2)cc1`, for which the AC50 is 0.0398 µM (active).

Regarding `O=C1C2=CC[C@@H]3C(=O)N(c4ccc(F)cc4F)C(=O)[C@H]3[C@H]2[C@H](O)[C@H]2O[C@H]12`, the activity, negative = inhibition is 4.69% [at 11.4 µM].

Regarding `COc1cc2c(cc1OC)C(CCN)=NCC2`, the activity, negative = inhibition was -3.31% [at 11.4 µM].

Turning to `COC(=O)C(Cc1ccc(OC(=O)c2ccc(C(F)(F)F)cc2)cc1)N1Cc2ccccc2C1=O` (stereo not given), the AC50 is 8.91 µM (active).

With `O=C(c1cnccn1)N1CCC[C@@]2(CCN(c3ncccn3)C2)C1`, the AC50 entry was “inactive”.

With `COc1ccc(-n2c(=O)c(-c3ccc(F)cc3)nc3cnc(N4CCOCC4)nc32)cc1`, the AC50 result is “inactive”.

Take `Cc1cc(C=O)c(C)n1-c1ccc(NC2CCCC2)c([N+](=O)[O-])c1`: the AC50 entry was “inactive”.

For `CO[C@H]1COC(=O)[C@@H](Cc2ccccc2)NC(=O)[C@@H](C)COC(=O)CCC[C@@H]1C`, the activity, negative = inhibition is 18.6% [at 11.4 µM].

With `CCOC(=O)Nc1ccc(C(=O)NCC2CCCO2)cc1` (stereo not given), the AC50 entry is “inactive”.

As to `COCCn1c(=O)c(-c2ccccc2)nc2cnc(N(C)C)nc21`, the AC50 is 20 µM (active).

`Clc1ccc(COC(Cn2ccnc2)c2ccc(Cl)cc2Cl)c(Cl)c1` (stereo not given): the AC50 is 0.316 µM (active).

Consider `O=C(NC(Cc1ccccc1)C(=O)O)/C(=C\c1ccco1)NC(=O)c1ccc(Br)cc1` (stereo not given), for which the AC50 is 15.8 µM (active).

For the compound `CC(=O)Nc1ccc(NC(=O)CSc2nnc(-c3ccccc3)n2Cc2ccc3c(c2)OCO3)cc1`, the AC50 is 11.2 µM (active).

Take `COCCn1c(=S)[nH]c2cc(C(=O)NC(C)C)ccc2c1=O`: the AC50 result is “inactive”.

Turning to `NC(=O)N/N=C\c1ccc([N+](=O)[O-])o1`, the AC50 result was “inactive”.

For the compound `c1ccc(-c2c3ccccc3nc3[nH]c4ccccc4c23)cc1`, the concentration at half-maximal activity (AC50) was 10 µM (active).

In the case of `Cc1ccc(-c2csc3ncnc(NCCN4CCOCC4)c23)cc1`, the half-maximal activity concentration (AC50) was 14.1 µM (active).

On to `S=c1[nH]nc(CCc2ccccc2)n1Cc1ccccc1`, for which the AC50 is 7.94 µM (active).

Regarding `COC(=O)c1cc(/C=C/c2ccccc2)on1`, the AC50 entry is “inactive”.

Take `O=C(Nc1ccccc1)/C(=C\c1ccc2c(c1)OCO2)NC(=O)c1ccco1`: the concentration at half-maximal activity (AC50) is 10 µM (active).

Regarding `CS(=O)(=O)N1CCC2(CCCN(c3ccccn3)C2)CC1`, the AC50 entry was “inactive”.

Consider `O=C(O)CC(c1cccc2ccccc12)n1cccc1` (stereo not given), for which the AC50 is 8.91 µM (active).

Take `CCn1c(C)cc(/C=C2\NC(=O)N(Cc3ccc(Cl)cc3)C2=O)c1C`: the AC50 entry was “inactive”.

For the compound `Clc1ncccc1-c1nc2ccccc2n1Cc1ccccc1`, the AC50 is 15.8 µM (active).

Take `O=C(NC1CCCCC1)C(c1ccccc1)N1CCOCC1` (stereo not given): the AC50 result is “inactive”.

For `C[C@](N)(Cc1ccc(O)c(O)c1)C(=O)O`, the AC50 result is “inactive”.

Turning to `CC[N+](C)(C)c1cccc(O)c1`, the AC50 result is “inactive”.

Consider `O=C1CC(SC(=Nc2ccccc2)Nc2ccccc2)C(=O)N1c1cccc(Cl)c1` (stereo not given), for which the AC50 was 3.55 µM (active).

As to `O=C(NCC1CCCO1)c1ccc(CS(=O)(=O)Cc2ccc(F)cc2)o1` (stereo not given), the AC50 entry is “inactive”.

As for `NCCCCCCNS(=O)(=O)c1cccc2c(Cl)cccc12`, the AC50 is 3.16 µM (active).

Consider `Cc1ccc(C2C(C(=O)c3sc(C)nc3C)=C(O)C(=O)N2CCN2CCOCC2)o1` (stereo not given), for which the AC50 result was “inactive”.

For `O=S(=O)(c1ccc(F)cc1)N1CCCC(CO)C1` (stereo not given), the AC50 result is “inactive”.

For the compound `COc1ccc([N+](=O)[O-])cc1N(CC(O)CN(CC(C)C)CC(C)C)S(=O)(=O)c1ccccc1` (stereo not given), the AC50 was 12.6 µM (active).

In the case of `O=C(Nc1ccccc1)c1ccccc1CC[N+](=O)[O-]`, the AC50 entry is “inactive”.

`COc1ccc(-c2nc3cnc(N4CCNCC4)nc3n(CCc3ccccc3)c2=O)cc1`: the half-maximal activity concentration (AC50) was 3.98 µM (active).

`CC(C)(C)C(=O)NC(=S)NCCc1ccccc1`: the AC50 is 11.2 µM (active).

As for `O=C1C2CCCN2c2ccc(S(=O)(=O)N3CCOCC3)cc2N1Cc1cccc(C(F)(F)F)c1` (stereo not given), the concentration at half-maximal activity (AC50) was 5.01 µM (active).

Turning to `O=C1[C@H]2CCn3c(=O)n(-c4ccccc4)c(=O)n3[C@H]2[C@H](O)[C@H]2O[C@@H]12`, the activity, negative = inhibition is -4.73% [at 11.4 µM].

Turning to `O=C(NCc1cccnc1)/C(=C/c1ccc(-c2cccc(Cl)c2)o1)S(=O)(=O)c1ccccc1`, the AC50 is 6.31 µM (active).

On to `CCC1CCc2c(c3ccccc3[nH]c2=O)O1` (stereo not given), for which the AC50 result is “inactive”.

As for `O=C1CCCC2=C1C(c1ccc(OS(=O)(=O)c3ccc(Cl)cc3)cc1)C1=C(CCCC1=O)O2`, the AC50 is 7.08 µM (active).

Take `COc1ccc(CCn2c(C)cc(C(=O)CSc3nc(N)cc(=O)[nH]3)c2C)cc1`: the AC50 is 8.91 µM (active).

As to `Oc1c(Br)cc(CN(Cc2cc(Br)c(O)c(Br)c2)C2CCCCC2)cc1Br`, the half-maximal activity concentration (AC50) was 2.51 µM (active).

Turning to `CO[C@H]1COC(=O)[C@H](C)NC(=O)C/C=C\[C@@H](C)[C@H](OC)COC(=O)[C@@H](OCc2ccccc2)/C=C\[C@@H]1C`, the activity, negative = inhibition was -13.3% [at 11.4 µM].

Turning to `O=C(CCNC(=O)c1ccccc1)OCN1C(=O)c2ccccc2C1=O`, the AC50 result was “inactive”.

In the case of `COc1cccc(Nc2ncc3nc(C)c(=O)n(C4CC4)c3n2)c1`, the AC50 result was “inactive”.

`Cc1cc(C)c(O)c(Cc2cccc(Cc3cc(C)cc(C)c3O)c2O)c1`: the activity, negative = inhibition was 11.7% [at 11.4 µM].

Consider `C[C@H](NCCc1ccc(O)cc1)[C@@H](O)c1ccc(O)cc1`, for which the AC50 entry was “inactive”.

In the case of `Cc1nc(SC(C(=O)c2ccccc2)c2ccccc2)n[nH]1` (stereo not given), the half-maximal activity concentration (AC50) is 4.47 µM (active).

Regarding `O=S(=O)(c1ccccc1)N1CCC2(CCN(c3ncccn3)CC2)CC1`, the AC50 result is “inactive”.

`O=C(c1cc(C(F)(F)F)cc(C(F)(F)F)c1)N1CCC2(CC1)CN(c1ccccc1)C2`: the AC50 entry is “inactive”.

`COC(=O)c1ccc(C23CC2(C(NP(=O)(c2ccccc2)c2ccccc2)c2ccccc2)C3)cc1` (stereo not given): the half-maximal activity concentration (AC50) is 10 µM (active).

With `O=C1C2C3C=CC(C3)C2C(=O)N1/N=C/c1cn(Cc2ccccc2)c2ccccc12` (stereo not given), the AC50 result was “inactive”.

On to `CNC(=S)Nc1ccc(Nc2ccccc2)cc1`, for which the AC50 is 39.8 µM (active).

As to `N#C[C@H](c1ccccc1)N1CCCN([C@@H](C#N)c2ccccc2)C1c1ccccc1O` (stereo not given in full), the AC50 was 3.16 µM (active).

On to `CC(C)Cn1cnc2c(SCc3ccccn3)nc(N)nc21`, for which the activity, negative = inhibition is 0.334% [at 11.4 µM].

For `CC(=O)Nc1ccc(OC[C@@H](O)CNC(C)C)cc1`, the AC50 entry is “inactive”.

`COc1cccc(C(=O)Nc2ccc(NC(=O)c3ccco3)cn2)c1`: the AC50 was 14.1 µM (active).

On to `CC[n+]1c(/C=C/Nc2ccccc2)oc2ccccc21`, for which the AC50 entry was “inactive”.

On to `CN1CCCC2(CCN(C(=O)c3cnccn3)CC2)C1`, for which the AC50 entry is “inactive”.

As to `NCC[C@H](N)C(=O)O`, the activity, negative = inhibition was 0.553% [at 11.4 µM].

As for `CCOC(=O)Cc1csc(NS(=O)(=O)c2ccccc2)n1`, the AC50 was 5.01 µM (active).

For `CN1CCN(c2cc(-c3ccccc3C(F)(F)F)ncn2)CC1`, the activity, negative = inhibition was 4.29% [at 2.29 µM].

For `Cc1cccc(NC(=S)c2nc3ccccc3s2)c1`, the AC50 entry is “inactive”.

In the case of `COc1ccc(-n2c(=O)c(-c3cc(F)cc(F)c3)nc3cncnc32)cc1`, the AC50 result is “inactive”.

Take `Cc1cc(NC(=O)c2ccco2)ccc1-n1cnnn1`: the half-maximal activity concentration (AC50) is 10 µM (active).

As to `O=C(O)CCNc1ncnc2nc[nH]c12`, the activity, negative = inhibition is 23.7% [at 11.4 µM].

Take `COc1ccccc1N1CCN(CCN2C(=O)CC3(CCCC3)CC2=O)CC1`: the AC50 result is “inactive”.

For the compound `CCCN1C[C@@H](CSC)C[C@H]2c3cccc4[nH]cc(c34)C[C@@H]21`, the AC50 entry is “inactive”.

As for `Cc1ccc(-c2nc3ccccc3s2)cc1NC(=S)NC(=O)c1ccccc1`, the AC50 was 3.55 µM (active).

On to `COc1cc(CNCc2cccs2)ccc1OCC(=O)NC(C)(C)C`, for which the AC50 result was “inactive”.

For `NC(=O)C(=O)O`, the AC50 result was “inactive”.

As to `CC(=O)N1CCN(S(=O)(=O)c2ccccc2)C1c1ccccc1` (stereo not given), the AC50 entry was “inactive”.

For the compound `CCCS(=O)(=O)N1CCCC(C(=O)NCCCOCC)C1` (stereo not given), the AC50 entry was “inactive”.

`CN(C)CCCNc1c(C(=O)O)cnc2c1cnn2C`: the AC50 entry is “inactive”.

With `COc1ccc2c(c1)Cc1sc(NC(=O)c3ccco3)nc1-2`, the AC50 is 10 µM (active).

On to `CCC(CC)c1nnc(NC(=O)c2cccc(S(=O)(=O)N3CCc4ccccc43)c2)s1`, for which the AC50 was 1.58 µM (active).

Consider `CCOC(=O)C1(C(=O)O)NC(=O)CC1c1ccccc1` (stereo not given), for which the AC50 entry was “inactive”.

Take `CC(=O)C1=C(O)C=C(c2ccco2)CC1c1ccco1` (stereo not given): the AC50 was 7.94 µM (active).

In the case of `Clc1ccc2c(NC3CCC(N4CCCCC4)CC3)ccnc2c1` (stereo not given), the activity, negative = inhibition was 10.6% [at 11.4 µM].

Turning to `COc1ccc2c3c(ccc2c1)N[C@H](C(=O)O)CC3`, the activity, negative = inhibition is -0.255% [at 11.4 µM].

For `COc1ccc(-c2nc(N)c3ncn([C@H]4O[C@@H](CO)[C@@H](O)[C@@H]4O)c3n2)cc1`, the activity, negative = inhibition is 8.82% [at 11.4 µM].
